Records with an inconclusive call do not appear. The source made the active and inactive calls. Unless noted, how the calls were made is not given here.
Key:
[1] = qHTS Assay for Identifying Gametocytocidal Compounds (AID 743244; active means well fitted curve in the direction sought with a large enough effect; an effect the other way counts as inactive or inconclusive; further: potency means the concentration at half of the fitted maximal effect;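 on max response: on the % scale 0 is the no-effect control and ±100 the full control effect; actives lower the fluorescent signal which means gametocytes are killed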); settings: P. falciparum 3D7 stage III-V gametocytes, alamarBlue, 72 h; max response: stronger effect = lower value
How it was run: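 Stage III-V P. falciparum 3D7 gametocytes, 20,000 per well, were exposed to compounds for 72 h at 37C, 5% CO2. AlamarBlue was then added for 24 h and viability was read as fluorescence at Ex 525/Em 598 nm.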

[2] = qHTS profiling for inhibitors of Plasmodium falciparum (3D7) proliferation (AID 743322);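 further: infected erythrocytes exposed to compound for 72 h before lysis; 100% = DMSO vehicle wells and 0% = 0.29 µM artemisinin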; settings: P. falciparum 3D7 proliferation; at 28.7 µM (top of the series)
How it was run: (§1)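 Erythrocytes infected with P. falciparum (0.3% parasitemia, 2.5% hematocrit) incubated with compounds 72 h at 37 C, 5% CO2. Lysis with saponin/Triton buffer containing SYBR Green I, overnight at room temperature in the dark; DNA fluorescence (485/535 nm) normalised to 0.29 uM artemisinin and DMSO.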

[3] = qHTS profiling for inhibitors of Plasmodium falciparum (DD2) proliferation (AID 743323); settings: lower = more inhibition; at 28.7 µM (top of the series)
How it was run: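 Parasite proliferation measured via DNA-dye fluorescence, as uninfected erythrocytes lack DNA. Cultures at 0.3% parasitemia and 2.5% hematocrit incubated 72 h with compound; signal scaled between vehicle and 0.29 uM artemisinin wells.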

[4] = qHTS profiling for inhibitors of Plasmodium falciparum (HB3) proliferation (AID 743324; active means well fitted curve in the direction sought with a large enough effect; an effect the other way counts as inactive or inconclusive;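 further: 100% = DMSO vehicle wells and 0% = artemisinin-treated control wells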); settings: Plasmodium falciparum HB3 blood-stage proliferation; at 28.7 µM (top of the series)
How it was run: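 P. falciparum HB3 grown in erythrocytes (0.3% parasitemia, 2.5% hematocrit final) with compound for 72 h at 37 C, 5% CO2. Parasite DNA detected by SYBR Green after saponin/triton lysis overnight; normalized to 0.29 uM artemisinin and DMSO.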

[5] = qHTS profiling of the MIPE4 collection as inhibitors of Plasmodium falciparum (3D7) proliferation (AID 743344);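 further: scaled between DMSO vehicle wells and 0.29 µM artemisinin as full inhibition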; settings: P. falciparum 3D7 in erythrocytes, SYBR Green DNA fluorescence, 72 h; at 28.5 µM (top of the series) unless noted
How it was run: as §1

[6] = qHTS profiling of the MIPE4 collection as inhibitors of Plasmodium falciparum (DD2) proliferation (AID 743345); settings: P. falciparum Dd2 in erythrocytes, SYBR Green DNA, 72 h; at 28.5 µM (top of the series) unless noted
How it was run: as §1

[7] = qHTS profiling of the MIPE4 collection as inhibitors of Plasmodium falciparum (DD2) proliferation (Rep 2) (AID 743346); settings: P. falciparum Dd2 in erythrocytes, SYBR Green DNA, 72 h; at 28.5 µM (top of the series) unless noted
How it was run: as §1

[8] = qHTS profiling of the MIPE4 collection as inhibitors of Plasmodium falciparum (HB3) proliferation (AID 743347);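 further: plate controls were DMSO vehicle wells for no effect and artemisinin wells for full effect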; settings: P. falciparum HB3 in erythrocytes, SYBR Green DNA, 72 h; at 28.5 µM (top of the series) unless noted
How it was run: as §1

[9] = High-throughput drug toxicity screening in the BPDCN cell line Gen2.2 (AID 1224824); settings: Gen2.2 BPDCN cells; at 45.8 µM (top of the series) unless noted;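 further: cells exposed to compounds for 48 h before reading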
How it was run: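 Seed 500 exponentially growing Gen2.2 cells/well; add compounds by pin tool; incubate 48 h, 37 °C, 5% CO2; add CellTiter-Glo, 15 min RT; read luminescence. % activity vs DMSO (100%) and bortezomib (0%).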

[10] = High-throughput drug toxicity screening in the BPDCN cell line Cal-1 (AID 1224825); settings: Cal-1 BPDCN cell viability, qHTS; at 45.8 µM (top of the series) unless noted
How it was run: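 Exponentially growing Cal-1 cells, 500 per well in phenol red-free RPMI with 10% FBS, were exposed to compounds for 48 h at 37 °C, 5% CO2. Viability was read by CellTiter-Glo luminescence and normalised to DMSO (100%) and 9.2 uM bortezomib (0%).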

[11] = qHTS assay for measurement of the activity of small molecule inhibitors on Zika virus induced Caspase-3 activity in human iPSC derived neural progenitor cells (hNPCs) (AID 1224857; active means well fitted curve in the direction sought with a large enough effect; an effect the other way counts as inactive or inconclusive; further: % of control where 0% means no effect; nearly all actives have a fitted effect of over 65% in size)
How it was run: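 Human iPSC-derived neural progenitor cells pretreated 1 hr with compounds, then infected with Zika virus (2 FFU/cell) for 6 hours at 37 C. Caspase-3/7 measured by Caspase-Glo luminescence; % inhibition calculated from induction scaled to uninfected (0%) and infected (100%) wells.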

[12] = qHTS assay for measurement of the activity of small molecule inhibitors on Zika virus induced Caspase-3 activity in human astrocytoma cells (AID 1224859; active means well fitted curve in the direction sought with a large enough effect; an effect the other way counts as inactive or inconclusive;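 further: plate controls were ZIKV-infected untreated cells for no effect and uninfected cells for full effect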)
How it was run: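 SNB-19 astrocytoma cells, 250/well, pretreated 1 h with compounds, then Zika virus at 2 FFU/cell for 6 h at 37 C; Caspase-Glo 3/7 luminescence after 30 min; percent inhibition normalised to uninfected and infected controls.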

| SMILES | max response [1] | remaining parasite growth % (stronger effect = lower value) [2] [%] | activity, percent of control [3] [%] | remaining proliferation (% of control), lower = more inhibition [4] [%] | parasite growth, % of DMSO control [5] [%] | parasite growth remaining, % of DMSO control (lower = more inhibition) [6] [%] | parasite growth, % of control (lower = inhibition) [7] [%] | growth, % of control [8] [%] | cell viability, % of control (lower = more cytotoxic) [9] [%] | viability (% of control) [10] [%] | Potency [11] | Potency [12] | Potency [1] |
| --- | --- | --- | --- | --- | --- | --- | --- | --- | --- | --- | --- | --- | --- |
| O=C(C=Cc1cccnc1)NCCCCC1CCN(C(=O)c2ccccc2)CC1 | 33.6% (inactive) | 81.9 | 85.9 | 46.3 | 50.2 | 93.7 | 51 | 42 | 48 | 4.19 | inactive | inactive | – |
| CC(C)(C)c1cc(C(C)(C)C)c(NC(=O)c2c[nH]c3ccccc3c2=O)cc1O | 7.52% (inactive) | 33.5 | 28.9 | 18.9 | 106 | 95.2 | 88.9 | 57.9 | 105 | 102 | inactive | inactive | – |
| CNC(=O)c1cc(Oc2ccc(NC(=O)Nc3cc(C(C)(C)C)nn3-c3ccc4ncccc4c3)c(F)c2)ccn1 | -28.6% (inactive) | 26.7 | 73.3 | 24.1 | 5.7 | 15.5 | 10.2 | 9.48 | 5.59 | 7 | inactive | inactive | – |
| C=CC(=O)Nc1cc2c(Nc3ccc(F)c(Cl)c3)ncnc2cc1C#CC(C)(C)N1CCN(C)CC1 | – | -1.21 | -0.164 | -0.161 | 9.4 | 8.69 | 18 | 4.67 | 6.93 | 1.87 | inactive | inactive | 18.7 µM (active) |
| COc1ccc(CC2SC(=O)NC2=O)cc1C(=O)NCc1ccc(C(F)(F)F)cc1 (stereo not given) | 16.4% (inactive) | 90.2 | 93.1 | 54.2 | 32.5 | 91.4 | 56.9 | 55.5 | 96 | 84.9 | inactive | inactive | – |
| CS(=O)(=O)N1CCN(Cc2cc3nc(-c4cccc5[nH]ncc45)nc(N4CCOCC4)c3s2)CC1 | – | – | – | – | – | – | – | – | 27.2 | 27.7 | inactive | inactive | – |
| CC(C)CC(=O)Nc1n[nH]c2c1CN(C(=O)C1CCN(C)CC1)C2(C)C | – | 9.49 | 13.7 | – | 5.43 | 19.3 | 34.2 | 5.85 | 3.03 | 2.15 | inactive | inactive | 18.7 µM (active) |
| CC=C1NC(=O)[C@H]2CSSCCC=C[C@H](CC(=O)N[C@H](C(C)C)C(=O)N2)OC(=O)[C@H](C(C)C)NC1=O | – | 95.6 | 92.5 | 98.4 | 5.8 | 8.63 | 12.2 | 8.43 | 5.71 | 4.69 | inactive | inactive | 0.59 µM (active) |
| COc1cc(C(C)C)c2c(c1)S(=O)(=O)N(COc1cc(=O)n3cccc(OCCN4CCCCC4)c3n1)C2=O | -3.11% (inactive) | 105 | 94.1 | 89.5 | 101 | 95.7 | 114 | 107 | 3.67 | 10.9 | inactive | inactive | – |
| CN(C)CC=CC(=O)Nc1cc2c(Nc3ccc(F)c(Cl)c3)ncnc2cc1O[C@H]1CCOC1 | – | -0.281 | 0.518 | 0.188 | 6.72 | 7.96 | 9.26 | 8.85 | 6.25 | 5.7 | inactive | inactive | 0.935 µM (active) |
| Cc1ccc(-c2ncn(-c3ccc(Nc4nccc(-c5cccc(N6CCOCC6)c5)n4)cc3)n2)cn1 | – | 3.9 | 4.15 | 5.18 | 5.55 | 6.69 | 11.5 | 8.45 | 5.12 | 3.62 | inactive | inactive | 11.8 µM (active) |
| CC(C)(C)c1cnc(CSc2cnc(NC(=O)C3CCNCC3)s2)o1 | – | 9.96 | 6.95 | – | 11.9 | 13 | 24.1 | 12.8 | 1.75 | 1.24 | inactive | inactive | 4.18 µM (active) |
| COc1ccc2c(c1)CC[C@@H](CN(C)CC(=O)O)[C@H]2c1ccccc1 | 4.46% (inactive) | 101 | 98.6 | – | 31.6 | 35.4 | 28.4 | 24.2 | 39.9 | 21.4 | inactive | inactive | – |
| C[C@@H](Oc1cc(-c2cnn(C3CCNCC3)c2)cnc1N)c1c(Cl)ccc(F)c1Cl | – | -1.04 | 1.46 | -2.16 | 5.26 | 5.84 | 10.7 | 2.36 | 13.2 | 3.63 | inactive | inactive | 7.43 µM (active) |
| O=C(O)c1ccc2c(c1)nc(Nc1cccc(Cl)c1)c1ccncc12 | 35.3% (inactive) | 9.86 | 12.2 | -0.0167 | 6.23 | 9 | 9.96 | 4.4 | 84.5 | 72.1 | inactive | inactive | – |
| C=CC(=O)Nc1cccc(Oc2nc(Nc3ccc(N4CCN(C)CC4)cc3OC)ncc2Cl)c1 | – | 5.98 | 12.5 | – | 10.5 | 15.1 | 26.7 | 4.13 | 8 | 16.3 | inactive | inactive | 14.8 µM (active) |
